# POLB inh: qHTS Assay for Inhibitors of DNA Polymerase Beta. Pol beta primer extension/strand displacement, fluorescence kinetic. Potency, µM (series often up to 114 µM), for the others: at the highest dose activity change, negative = inhibition, usual class: inhibitors. 340,000 tested, 1.3% active. AID 485314, 2010; further: on the % scale 0 is the no-effect control and ±100 the full control effect
#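 Curves were derived by four-parameter Hill fits of normalized qHTS data. The kinetic fluorescent primer-extension read was taken at 0 and 10 min after 50 nM substrate, following a 15 min room-temperature preincubation of 10 nM enzyme with compounds.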
# Pol kappa inh: qHTS for Inhibitors of Polymerase Kappa; 400,000 tested, 0.53% active; DNA polymerase kappa (Homo sapiens), Q9UBT6; AID 588579, 2011; purified Pol kappa, fluorescent DNA synthesis assay, 10 min; Potency, µM (titrated, usually from 107 µM), for inactives: at the highest dose activity, negative = inhibition, hits mostly inhibitors; further: on the % scale 0 is the no-effect control and ±100 the full control effect
#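 10 nM Pol kappa preincubated 15 min at room temperature with compounds, then reaction started with substrate at 50 nM final. Fluorescence read kinetically at 0 and 10 min; buffer-only wells served as negative control.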
# L3MBTL1 block: qHTS Assay for the Inhibitors of L3MBTL1; 230,000 tested, 0.66% active; Lethal(3)malignant brain tumor-like protein 1 (Homo sapiens), Q9Y468; AlphaScreen L3MBTL1–H3K9me1 peptide binding; Potency, µM (highest dose often 57.1 µM), for the others: at the highest dose activity, negative = inhibition, usual class: inhibitors; further: on the % scale 0 is the no-effect control and ±100 the full control effect; nearly all actives have a fitted effect of over 60% in size
# Target sequence (Q9Y468 whole entry, looked up): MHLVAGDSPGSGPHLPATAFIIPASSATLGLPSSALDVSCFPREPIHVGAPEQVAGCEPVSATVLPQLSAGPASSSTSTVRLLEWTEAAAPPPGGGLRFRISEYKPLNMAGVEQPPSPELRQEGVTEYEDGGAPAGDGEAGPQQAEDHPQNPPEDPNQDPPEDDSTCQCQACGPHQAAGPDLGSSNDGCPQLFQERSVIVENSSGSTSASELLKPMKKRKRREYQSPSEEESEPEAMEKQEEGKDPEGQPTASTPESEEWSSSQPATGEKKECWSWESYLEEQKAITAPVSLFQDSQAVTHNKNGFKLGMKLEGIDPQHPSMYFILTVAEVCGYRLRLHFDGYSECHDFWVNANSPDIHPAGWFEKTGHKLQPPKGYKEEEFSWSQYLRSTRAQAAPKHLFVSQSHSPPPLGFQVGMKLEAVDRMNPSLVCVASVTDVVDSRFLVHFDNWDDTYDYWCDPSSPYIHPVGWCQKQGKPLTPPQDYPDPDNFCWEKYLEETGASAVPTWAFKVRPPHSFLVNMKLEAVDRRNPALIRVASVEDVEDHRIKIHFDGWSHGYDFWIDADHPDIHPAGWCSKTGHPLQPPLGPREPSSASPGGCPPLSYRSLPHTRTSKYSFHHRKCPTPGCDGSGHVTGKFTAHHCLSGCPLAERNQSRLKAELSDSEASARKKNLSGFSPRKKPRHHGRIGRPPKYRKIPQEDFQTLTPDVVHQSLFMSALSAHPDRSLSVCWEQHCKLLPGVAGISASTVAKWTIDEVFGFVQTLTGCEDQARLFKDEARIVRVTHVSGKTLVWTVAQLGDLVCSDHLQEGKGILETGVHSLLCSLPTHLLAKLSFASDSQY
#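 AlphaScreen assay: L3MBTL1 (50 nM final) was preincubated 30 min at room temperature with biotinylated H3(1-15)K9me1 peptide (75 nM final), then 30 min with library compounds; streptavidin donor and nickel chelate acceptor beads (10 ug/mL final) added, 30 min dark.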
# POLI inh: qHTS for Inhibitors of Polymerase Iota | Potency, µM (top dose mostly 115 µM), without a hit: at the top dose activity, negative = inhibition, most hits filed as inhibitors | Pol iota fluorescent replication assay, 10 min | AID 588590, 2011 | DNA polymerase iota (Homo sapiens), Q9UNA4 | 390,000 tested, 1% active
#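 Fluorescent replication assay read twice, at 0 min and 10 min after adding 50 nM (final) substrate. Enzyme (10 nM) and compounds were first incubated 15 min at room temperature; enzyme-free buffer wells were negative controls.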
# Pol eta inh: qHTS for Inhibitors of Polymerase Eta; DNA polymerase eta (Homo sapiens), Q9Y253; recombinant Pol eta, fluorescent DNA replication assay; Potency, µM (series often up to 114 µM), for inactives: top-dose activity change, negative = inhibition, usual class: inhibitors; 390,000 tested, 1.2% active; further: on the % scale 0 is the no-effect control and ±100 the full control effect
#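 Pol eta (10 nM) was preincubated with compounds for 15 min at room temperature, after which fluorescent replication substrate (50 nM final) was added to start the reaction. Fluorescence was read kinetically at 0 and 10 min.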
# * marks the source's active call; other numbers are inactive results; u = inconclusive; x = no result shown; ! = repeats disagree; [ ] = another dose, or the depositor's remark. Sampled rows, rich in hits. Any-hit rate of the full collection: about 2.4%. The call rests on the fitted dose curve; in most records, active means well fitted curve in the direction sought with a large enough effect; inconclusive means small, poorly fitted or top-dose-only effect, or another doubt; inactive means no such curve, though single readings can be large; an effect the other way counts as inactive or inconclusive. Potency means the concentration at half of the fitted maximal effect.
SMILES,POLB inh,Pol kappa inh,L3MBTL1 block,POLI inh,Pol eta inh
CCc1ccccc1NC(=O)CCS(=O)(=O)c1ccc(Br)cc1,35.5µM*,-18.1%,x,0.1%,-17.8%
CCOc1cccc(=O)c2c(C)n(Cc3ccco3)c(C)c12,25.1µM*,-12.7%,u,11.8%,-12.7%
O=C(Nc1ccc(C(=O)N2CCN(c3ccc(F)cc3)CC2)cc1)C1=CSCCO1,8.4%,1.0%,x,-19.7%,-7.5%
COc1ccc(CCNC(=O)CSc2ccsc2[N+](=O)[O-])c(OC)c1,u,-31.6%,-11.1%,u,44.7µM*
Cc1cccc(NC(=O)Cn2cc(C(=O)c3ccco3)c3ccccc32)c1C,u,-38.9%,x,u,79.4µM*
CCCCN(C(=O)Cn1ncc(Cl)c(Cl)c1=O)c1c(N)n(CC(C)C)c(=O)[nH]c1=O,22.4µM*,70.8µM*,-28.7%,15.8µM*,28.2µM*
CC(=O)Nc1ccc(S(=O)(=O)Nc2ncccn2)cc1,0.4%,7.5%,u,17.9%,-5.7%
O=C(CCS(=O)(=O)c1ccc(Br)cc1)NC1CCCC1,22.4µM*,u,x,-4.7%,u
O=S(=O)(Nc1c(Br)cc(Br)c2cccnc12)C1CCCCC1,x,2.7%,x,1.4%,x
CCC(=O)N(C)C[C@H]1Oc2ncc(C#Cc3cccnc3)cc2C(=O)N([C@@H](C)CO)C[C@@H]1C,x,x,x,x,-6.7%
COc1ccc(C(C)NC(=O)CN(c2cc(OC)ccc2OC)S(=O)(=O)c2ccccc2)cc1 (configuration not stated),20µM*,-32.2%,x,u,u
Clc1ccc[n+](CCCCC[n+]2cccc(Cl)c2)c1,x,9.7%,x,-16.2%,x
Cc1ccc(S(=O)(=O)Nc2cc3c(C(=O)OCc4ccccc4)c(C)oc3c3ccccc23)cc1,11.8%,-0.4%,x,76.7%,-19.8%
CCOC(=O)c1c(C)n(-c2ccccc2)c2ccc(OC(=O)c3ccccc3)cc12,-17.2%,-21.3%,x,8.6%,-9.4%
CCC(=O)Nc1sc2c(c1C(N)=O)CCN(C(C)=O)C2,9.3%,-7.4%,u,0.4%,-13.5%
CCOC(=O)c1ccc(NC(=S)N(CCCN2CCCC2)Cc2ccco2)cc1,6.3%,-5.1%,35.5µM*,129.9%,-17.3%
CC[C@H](C)[C@H](NC(=O)[C@H](Cc1ccc(O)cc1)NC(=O)[C@@H]1CCCN1C(=O)[C@H](CCCCN)NC(=O)[C@@H](N)CCCCN)C(=O)N[C@@H](CC(C)C)C(=O)O,x,17.6%[60.1 µM],x,x,x
COc1cc(OC)c(C(=O)O/N=C(\N)c2ccccn2)cc1OC,23.1%,-13.3%,x,-3.5%,-4.7%
O=C(O)C(O)c1ccccc1 (configuration not stated),-1.0%,x,6.6%,-29.8%,2.1%
Cc1ccccc1C(=O)Nc1nc2c(s1)CC(C(C)(C)C)CC2 (configuration not stated),-0.7%,6.2%,x,38.8%,-20.8%
Cc1cc(C(F)(F)F)n2[nH]c(=O)c(N=Nc3ccccc3)c2n1,-19.9%,u,x,39.8µM*,12.3%
CC(C)CC(CSc1ccc(Br)cc1)N1CCN(CCc2ccccc2)CCC1=O (configuration not stated),x,-7.8%,x,4.1%,x
CC[C@@]1(C(=O)OC)N[C@H](CN(C)S(=O)(=O)c2ccccc2)[C@@H]2C(=O)N(C)C(=O)[C@@H]21,x,4.8%,5.1%,2.3%,-9.6%
C=CCNC(=O)[C@@H]1CSC2c3ccc(OC)c(OC)c3C(=O)N21 (some centres not stated),-17.2%,-5.5%,x,39.8µM*,u
COc1ccc(Nc2cc(O)c3ncccc3c2)cc1,x,x,31.6µM*,x,x
SMILES,POLB inh,Pol kappa inh,L3MBTL1 block,POLI inh,Pol eta inh
Cc1ccc(-c2csc3ncnc(SCc4ccc(C(=O)O)cc4)c23)cc1,u,7.4%,-2.3%,-23.6%,79.4µM*
Cc1ccc(-c2cc(C(=O)N3CCN(c4ccc(O)cc4)CC3)c3ccccc3n2)cc1,x,-10.1%,-29.9%,u,-15.5%
O=C(CSc1nc(-c2ccccc2)no1)N1CCN(c2ccccc2F)CC1,1.3%,-9.5%,x,89.1µM*,-11.9%
O=S(=O)(Nc1c(Br)cc(Br)c2cccnc12)C1CC1,x,11.5%,x,12.6µM*,x
CC/C(=C/c1ccccc1OC)c1cc(-c2ccccc2)cc2oc3ccccc3c12,x,-16.3%,x,12.2%,x
COCC(=O)NCc1nc2cccnc2n1Cc1ccc(F)cc1,1.2%,-5.6%[60.1 µM],x,-2.7%,3.8%
O=C(O)C1C2C=CC(C2)C1C(=O)NCc1ccco1 (configuration not stated),-2.1%,u,-0.2%[11.4 µM],-9.0%,50.1µM*
O=C(O)c1ccccc1C(=O)c1ccc(Sc2ccc(Cl)cc2)c([N+](=O)[O-])c1,79.4µM*,0.0%,-11.8%,14.6%,-14.0%
O=C(N/N=C/c1ccccn1)c1cc(-c2ccc3ccccc3c2)n[nH]1,20µM*,-24.6%,-1.7%,u,u
Cc1cc(NC(=O)C(C)Sc2nnc(NCc3ccco3)s2)no1 (configuration not stated),x,-14.5%,-7.8%,39.8µM*,u
O=C(CCCc1ccncc1)c1ccccc1,x,-0.8%,x,27.1%,-12.7%
O=C(O)c1cc(NCc2cc(O)ccc2O)ccc1O,x,50.1µM*,x,17.8µM*,x
O=C(NCc1ccc(F)cc1)c1c(O)c2cccc3c2n(c1=O)CCC3,25.8%,-7.7%,-2.3%,-3.6%,-2.0%
Nc1nc(CN2CCCCCC2)nc(Nc2ccccc2)n1,-1.0%,-2.2%,28.2µM*,14.4%,2.9%
COc1ncc2nc(-c3cccs3)c(=O)n(C)c2n1,x,-6.6%[60.1 µM],x,x,x
Cc1ccnc(NS(=O)(=O)c2ccc(CC(C)C)cc2)c1,100µM*,-3.1%,x,-22.5%,0.6%
CC(=O)Nc1nonc1-c1nc2ccccc2n1N(C(C)=O)C(C)=O,35.5µM*,-17.1%,u,u,u
COc1cccc(-c2nc(CS(=O)(=O)CC(=O)NCc3cccc(Cl)c3)c(C)o2)c1,45.7%,-11.0%,x,-9.3%,1.7%
Cc1nc2nc(NC(=O)c3ccc(F)cc3)[nH]n2c(=O)c1Cc1ccccc1,14.3%,6.4%,x,-24.8%,14.2%
CCOC(=O)c1c(N)sc(=S)c2c1CCC2,8.91µM*,-29.4%,u,u,u
COC(=O)Cc1cn(-c2ncc(C(F)(F)F)cc2Cl)c2ccccc12,-8.0%,-15.7%,x,2.8%,-5.2%
Cc1cc2c(=O)c(C(=O)c3ccncc3)cn(CC(=O)Nc3cccc(C)c3C)c2cc1C,39.8µM*,2.3%[60.1 µM],x,u,-23.7%
Cc1ccsc1/C=N/N=C/c1sccc1C,4.0%,-2.6%,u,31.2%,-22.2%

# Bioassay records from PubChem BioAssay.
